# CF NFkB inh: inhibitors of PAF-induced NF-kB signaling, primary screen, cell-based, GFP fluorescence, uHTS; KKLEB NF-kB-GFP reporter, GFP fluorescence overnight; inhibition, % at 5 µM; hit rate 0.86% among 360,000;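 active = at least 50% inhibition at 5 µM, scaled per plate between neutral and stimulator controls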;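 note: PAF is a Pseudomonas aeruginosa culture filtrate used as stimulus; plate controls were PAF-stimulated DMSO wells for no effect and unstimulated DMSO wells for full effect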
# TROY NFkB inh: inhibitors of TROY-driven NF-kB signaling, primary screen, Q293 LMP1-TROYcd cells, NF-kB luciferase, uHTS. inhibition, % at 10 µM. hit rate 0.98% among 360,000. Q293 LMP1-TROYcd NF-kB luciferase reporter, 4 h. AID 1347056, 2019;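 active = compounds whose plate-normalised and pattern-corrected inhibition of the luciferase reporter signal at the single screening dose is 50% or more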
# HIF-2a block: HIF-2a reporter inhibitors, primary screen, luminescence, 786-0 RCC cells | hit rate 0.72% among 360,000 | inhibition, % at 18.8 µM | 786-0 RCC cells HIF-2a reporter, luciferase luminescence, overnight;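 active = inhibition of the luminescence signal of 40% or more relative to plate controls, in a single-dose primary screen at 18.75 µM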
# TWEAK Fn14 block: inhibitors of TWEAK-Fn14 signaling, primary screen, luciferase reporter cells, uHTS | hit rate 2% among 360,000 | inhibition, % at 10 µM | TWEAK-stimulated Fn14 reporter cells, luciferase luminescence, 8 h | AID 1159606, 2016; in the data active = inhibition above about 50%
# Peg3 promoter: Peg3 promoter-driven luciferase inhibitors, primary screen, cell-based, HeLa, luciferase luminescence | HeLa PEG-Prom luciferase reporter, overnight | inhibition, % at 20 µM | hit rate 1.7% among 360,000 | AID 588405, 2011;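 active = inhibition of at least 50% at 20 µM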
# KKLEB tox: cytotoxicity in KKLEB CF airway cells, primary screen, cytotoxicity control for CF NF-kB inhibitor project, cell-based, uHTS, fluorescence assay plates; KKLEB CF airway cells viability, ATPlite luminescence, overnight; active compounds read low; cells stimulated with P. aeruginosa culture filtrate; activity change (cytotoxicity), % at 5 µM; hit rate 0.36% among 360,000;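 active = corrected activity change at or below -50% at 5 µM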
# Mdm2 MdmX conf: retested Mdm2-MdmX interaction blockers, confirmation, cell-based, luminescence, single concentration, set 2. shares compounds with HIF-2a block. SaOS-2 split-luciferase Mdm2/MdmX complementation. inhibition, % at 8 µM. hit rate 99% among 740. AID 504601, 2011;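 active = mean inhibition of the luminescence signal across two replicates at or above 26 percent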
# Target sequence (O15151 whole entry, looked up): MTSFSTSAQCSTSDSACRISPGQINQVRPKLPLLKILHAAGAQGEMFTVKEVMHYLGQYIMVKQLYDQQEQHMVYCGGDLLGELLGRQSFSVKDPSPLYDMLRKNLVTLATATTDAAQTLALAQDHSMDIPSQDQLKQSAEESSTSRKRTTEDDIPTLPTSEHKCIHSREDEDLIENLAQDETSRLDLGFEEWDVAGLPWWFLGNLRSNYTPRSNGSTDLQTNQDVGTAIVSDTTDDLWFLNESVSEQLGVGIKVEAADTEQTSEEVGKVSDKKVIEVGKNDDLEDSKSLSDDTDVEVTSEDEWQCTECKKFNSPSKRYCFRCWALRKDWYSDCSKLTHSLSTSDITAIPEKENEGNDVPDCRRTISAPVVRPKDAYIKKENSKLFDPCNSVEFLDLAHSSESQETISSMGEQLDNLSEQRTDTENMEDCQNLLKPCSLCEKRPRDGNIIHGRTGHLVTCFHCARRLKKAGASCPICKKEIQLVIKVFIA
# Target sequence (Q00987 whole entry, looked up): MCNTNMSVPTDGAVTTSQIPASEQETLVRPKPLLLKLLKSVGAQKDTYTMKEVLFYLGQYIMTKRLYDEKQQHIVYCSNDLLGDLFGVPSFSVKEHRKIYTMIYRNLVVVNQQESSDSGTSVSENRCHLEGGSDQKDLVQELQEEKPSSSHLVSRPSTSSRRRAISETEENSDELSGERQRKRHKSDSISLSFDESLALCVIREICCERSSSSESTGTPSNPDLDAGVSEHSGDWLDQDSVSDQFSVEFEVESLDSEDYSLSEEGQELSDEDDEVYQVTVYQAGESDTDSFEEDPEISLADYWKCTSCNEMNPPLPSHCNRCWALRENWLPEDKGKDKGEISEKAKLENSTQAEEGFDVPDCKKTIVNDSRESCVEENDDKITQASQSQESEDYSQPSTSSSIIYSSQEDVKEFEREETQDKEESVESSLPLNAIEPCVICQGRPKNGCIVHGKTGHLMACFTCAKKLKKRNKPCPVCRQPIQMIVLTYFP
# HIF-2a inh conf: HIF-2a reporter inhibitor retest, confirmation, luminescence, 786-0 RCC cells | inhibition, % at 18.8 µM | hit rate 56% among 1,800 | AID 651580, 2012 | HIF-2a luciferase reporter luminescence, overnight | shares compounds with HIF-2a block;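 active = mean inhibition across four replicates of at least 40 percent at the single tested concentration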
# HIF-1a cs: HIF-1a luciferase reporter signal reduction – MiaPaCa-2 cells, single concentration, counter-screen for HIF-2a inhibitor project, confirmation; MiaPaCa-2 HIF-1a luciferase reporter, desferoxamine, overnight; inhibition, % at 18.8 µM; shares compounds with HIF-2a block; hit rate 72% among 1,800;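 active = mean inhibition of the reporter signal across four replicates at the single tested dose of 50% or more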
# Numbers without * were called inactive; nt = not tested or not shown. Shown are actives, neighbours in structure and some others; about 4% of the full set was active somewhere.
SMILES,CF NFkB inh,TROY NFkB inh,HIF-2a block,TWEAK Fn14 block,Peg3 promoter,KKLEB tox,Mdm2 MdmX conf,HIF-2a inh conf,HIF-1a cs
Cc1nn(-c2ccccc2Cl)c(Cl)c1/C=N/Nc1cccc(C(=O)O)c1,1.0,-104.2,58.2*,-22.7,-38.3,-16.1,nt,51.7*,-98.7
C/C(=N\NC(=O)c1cccc(Br)c1)c1ccccn1,-38.0,-40.3,-87.2,-60.9,-64.4,-11.8,82.7*,nt,nt
O=C1C(=C(I)I)c2ccccc2-c2ccccc21,81.5*,63.8*,92.9*,104.2*,104.5*,-99.6*,nt,95.6*,102.8*
CC1C(=O)N2CCCc3cc(NC(=O)C(=O)NCCc4ccc(F)cc4)cc1c32 (stereo not given),-14.1,2.3,-2.0,-7.3,-1.5,5.3,nt,nt,nt
CN(C)CCn1c2ccccc2c2nc3ccc([N+](=O)[O-])cc3cc21,-81.3,-115.8,-70.5,-71.3,-10.6,1.0,102.5*,nt,nt
CCOc1cc(/C=N/Nc2cccc(C(=O)O)c2)ccc1OC(=O)c1ccccc1,-12.8,-49.5,87.4*,7.9,65.0*,9.7,nt,90.4*,-32.9
COc1cccc(/C=N/Nc2cc(-n3nc(C)cc3-c3ccccc3)ncn2)c1O,47.9,26.3,15.7,60.8*,52.5*,-19.3,90.7*,nt,nt
CN1C(=O)CCC(CCC(=O)O)(c2ccccc2O)C1=O (stereo not given),1.9,13.8,15.5,9.6,7.2,-0.1,nt,nt,nt
COc1ccc(-n2c(-c3ccc(Br)cc3)c[n+]3c2CCC3)cc1,-12.0,26.7,14.1,23.4,2.8,-19.1,nt,nt,nt
COc1ccccc1NC(=O)C1CCCN1S(=O)(=O)c1cccc2nsnc12 (stereo not given),18.7,-10.8,9.6,-1.2,6.9,-3.2,nt,nt,nt
COc1cc(C=NNc2ccccc2)ccc1OC(=O)c1ccccc1,-64.7,-11.9,-1.8,-64.0,-167.3,-7.9,nt,nt,nt
FC(F)(F)c1nc2ccccc2n2c(-c3ccc(Cl)cc3)nnc12,75.8*,-71.2,46.3*,15.3,51.0*,-55.5*,nt,25.1,86.3*
Cc1ccc(NC(=O)C2=C(c3ccccc3)S(=O)(=O)CCS2(=O)=O)cc1,95.6*,73.5*,81.2*,87.7*,108.8*,-71.6*,103.2*,80.8*,102.5*
O=[N+]([O-])c1ccc(S(=O)(=O)CC(CN2CCCCC2)N2CCCCC2)cc1 (stereo not given),81.4*,-18.6,27.2,15.8,107.8*,-43.1,103.2*,nt,nt
NNC(=O)COc1ccc(-c2nccc(-c3ccc(F)cc3)n2)cc1,-20.7,13.7,67.8*,54.9*,-51.2,4.5,nt,78.7*,51.5*
O=C(CN1C(=O)COc2ccccc2C1=O)c1ccc2c(c1)OCCO2,-14.4,-66.6,-17.6,13.3,-19.9,1.9,nt,nt,nt
COc1cc(Nc2ncc3c(n2)CCN(C(=O)Nc2ccc(C(C)C)cc2)C3)cc(OC)c1OC,20.0,38.3,-15.0,22.4,17.6,-2.5,nt,nt,nt
Cc1ccc2c(c1)c1ccc3c(c1n2C)C(=O)C=CC3=O,-1.9,13.4,78.8*,19.3,107.4*,-3.3,101.7*,nt,nt
O=C(Nc1ccccc1-c1nc2ccccc2[nH]1)c1ccc(N2C(=O)CCC2=O)cc1,19.2,7.4,44.8*,-43.9,21.7,-25.8,nt,-22.5,9.9
Cc1cccc(CSC(Nc2ccc(F)cc2)=C(C#N)C#N)c1,42.4,47.8,-2.2,64.4*,61.6*,-43.6,94.2*,nt,nt
CNC(=O)NC(=O)COC(=O)CCCSc1nc2ccccc2s1,-13.2,40.1,64.2*,59.1*,9.7,9.4,nt,84.7*,56.7*
O=c1c(Br)c(Br)cnn1-c1ccccc1,89.8*,77.3*,96.0*,92.8*,108.5*,-84.6*,nt,98.9*,107.0*
Nc1ccc2oc(-c3cc(Br)ccc3Cl)nc2c1,-26.2,0.0,61.4*,46.4,-55.3,16.8,nt,89.7*,49.6
O=S(=O)(/C(=C\c1ccc(C(F)(F)F)cc1)c1nc2ccccc2[nH]1)c1ccccc1,86.0*,53.6*,84.5*,99.8*,104.8*,-67.6*,nt,97.6*,107.4*
O=C(NC1CC1)C1CCN(S(=O)(=O)c2ccc(Cl)c([N+](=O)[O-])c2)CC1,-5.8,11.8,21.6,0.3,40.7,9.2,102.2*,nt,nt
SMILES,CF NFkB inh,TROY NFkB inh,HIF-2a block,TWEAK Fn14 block,Peg3 promoter,KKLEB tox,Mdm2 MdmX conf,HIF-2a inh conf,HIF-1a cs
O=C(Nc1cccc(S(=O)(=O)N2CCCC2)c1)c1ccco1,3.8,9.9,-7.8,11.0,18.4,4.0,nt,nt,nt
COc1ccc(S(=O)(=O)N(C)C[C@H]2Oc3ncc(Br)cc3C(=O)N([C@@H](C)CO)C[C@@H]2C)cc1,-5.1,-0.3,11.9,9.7,8.7,-3.1,nt,nt,nt
COc1ccc(CC(N)c2csc(NC(=O)c3cccs3)n2)cc1 (stereo not given),-7.7,6.9,1.6,13.8,13.1,-29.9,nt,nt,nt
Cc1nc2ccc(NC(=O)c3nn(CC(C)C)c(=O)c4ccccc34)cc2s1,-12.7,-3.1,-46.6,-7.6,-42.6,4.1,93.2*,nt,nt
CCOc1ccc(S(=O)(=O)N2CCCC(C(=O)NCc3cccnc3)C2)cc1 (stereo not given),11.0,9.7,3.7,-3.7,27.3,-2.0,nt,nt,nt
Cc1cc(C(=O)N/N=C2\CC(=O)CC(C)(C)C2)c(C)n1-c1ccc(F)cc1,-9.4,-14.7,14.9,-2.1,-0.1,-10.4,nt,nt,nt
Cc1ccc2nc(N(CCCN(C)C)C(=O)c3ccc(S(=O)(=O)N(C)C)cc3)sc2c1,3.1,-10.8,16.2,4.1,6.7,-4.2,nt,nt,nt
O=[N+]([O-])c1ccc2c(c1)C(N1CCN(CCO)CC1)Cc1ccc(F)cc1S2 (stereo not given),2.0,-3.6,-24.6,1.0,33.7,-14.2,nt,nt,nt

# Source: PubChem
